Source: PubChem BioAssay
Active and inactive are the calls of the source.

Legend:
[1] = small molecules captured by biotinylated probe aFSTL3 – biochemical, small-molecule microarray, fluorescence 635/667, stem cell growth factor project, primary screen (AID 1064); conditions: higher = more signal;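 also: measures binding of the biotinylated anti-FSTL3 antibody to printed compounds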
[2] = binders from COS7 lysate, DM2A8 probe, primary screen, torsin A project, cell lysate, small-molecule microarray, fluorescence 635/667 (AID 1065); conditions: higher = more signal, COS7 lysate expressing mutant human TOR1A
[3] = small molecules captured by biotinylated probe aFGF2 – biochemical, small-molecule microarray, fluorescence 635/667, stem cell growth factor project, primary screen (AID 1067); conditions: higher = more signal;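 also: measures binding of biotinylated aFGF2 protein to printed compounds on slides; z-score merges feature fluorescence and signal-to-noise across triplicate slides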
[4] = small molecules captured by biotinylated probe aFGF10 – biochemical, small-molecule microarray, fluorescence 635/667, stem cell growth factor project, primary screen (AID 1071); conditions: higher = more signal;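 also: score merges 667 nm spot intensity and signal to noise from triplicate slides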
[5] = target: Neurogenic locus notch homolog protein 2 (Homo sapiens) (UniProt Q04721); experiment: small molecules binding Notch2 protein – biochemical, small-molecule microarray, 635 nm fluorescence, stem cell growth factors, primary screen (AID 1073); conditions: higher = more signal
Sequence of Neurogenic locus notch homolog protein 2 (Homo sapiens) (Q04721 whole entry, looked up, canonical isoform): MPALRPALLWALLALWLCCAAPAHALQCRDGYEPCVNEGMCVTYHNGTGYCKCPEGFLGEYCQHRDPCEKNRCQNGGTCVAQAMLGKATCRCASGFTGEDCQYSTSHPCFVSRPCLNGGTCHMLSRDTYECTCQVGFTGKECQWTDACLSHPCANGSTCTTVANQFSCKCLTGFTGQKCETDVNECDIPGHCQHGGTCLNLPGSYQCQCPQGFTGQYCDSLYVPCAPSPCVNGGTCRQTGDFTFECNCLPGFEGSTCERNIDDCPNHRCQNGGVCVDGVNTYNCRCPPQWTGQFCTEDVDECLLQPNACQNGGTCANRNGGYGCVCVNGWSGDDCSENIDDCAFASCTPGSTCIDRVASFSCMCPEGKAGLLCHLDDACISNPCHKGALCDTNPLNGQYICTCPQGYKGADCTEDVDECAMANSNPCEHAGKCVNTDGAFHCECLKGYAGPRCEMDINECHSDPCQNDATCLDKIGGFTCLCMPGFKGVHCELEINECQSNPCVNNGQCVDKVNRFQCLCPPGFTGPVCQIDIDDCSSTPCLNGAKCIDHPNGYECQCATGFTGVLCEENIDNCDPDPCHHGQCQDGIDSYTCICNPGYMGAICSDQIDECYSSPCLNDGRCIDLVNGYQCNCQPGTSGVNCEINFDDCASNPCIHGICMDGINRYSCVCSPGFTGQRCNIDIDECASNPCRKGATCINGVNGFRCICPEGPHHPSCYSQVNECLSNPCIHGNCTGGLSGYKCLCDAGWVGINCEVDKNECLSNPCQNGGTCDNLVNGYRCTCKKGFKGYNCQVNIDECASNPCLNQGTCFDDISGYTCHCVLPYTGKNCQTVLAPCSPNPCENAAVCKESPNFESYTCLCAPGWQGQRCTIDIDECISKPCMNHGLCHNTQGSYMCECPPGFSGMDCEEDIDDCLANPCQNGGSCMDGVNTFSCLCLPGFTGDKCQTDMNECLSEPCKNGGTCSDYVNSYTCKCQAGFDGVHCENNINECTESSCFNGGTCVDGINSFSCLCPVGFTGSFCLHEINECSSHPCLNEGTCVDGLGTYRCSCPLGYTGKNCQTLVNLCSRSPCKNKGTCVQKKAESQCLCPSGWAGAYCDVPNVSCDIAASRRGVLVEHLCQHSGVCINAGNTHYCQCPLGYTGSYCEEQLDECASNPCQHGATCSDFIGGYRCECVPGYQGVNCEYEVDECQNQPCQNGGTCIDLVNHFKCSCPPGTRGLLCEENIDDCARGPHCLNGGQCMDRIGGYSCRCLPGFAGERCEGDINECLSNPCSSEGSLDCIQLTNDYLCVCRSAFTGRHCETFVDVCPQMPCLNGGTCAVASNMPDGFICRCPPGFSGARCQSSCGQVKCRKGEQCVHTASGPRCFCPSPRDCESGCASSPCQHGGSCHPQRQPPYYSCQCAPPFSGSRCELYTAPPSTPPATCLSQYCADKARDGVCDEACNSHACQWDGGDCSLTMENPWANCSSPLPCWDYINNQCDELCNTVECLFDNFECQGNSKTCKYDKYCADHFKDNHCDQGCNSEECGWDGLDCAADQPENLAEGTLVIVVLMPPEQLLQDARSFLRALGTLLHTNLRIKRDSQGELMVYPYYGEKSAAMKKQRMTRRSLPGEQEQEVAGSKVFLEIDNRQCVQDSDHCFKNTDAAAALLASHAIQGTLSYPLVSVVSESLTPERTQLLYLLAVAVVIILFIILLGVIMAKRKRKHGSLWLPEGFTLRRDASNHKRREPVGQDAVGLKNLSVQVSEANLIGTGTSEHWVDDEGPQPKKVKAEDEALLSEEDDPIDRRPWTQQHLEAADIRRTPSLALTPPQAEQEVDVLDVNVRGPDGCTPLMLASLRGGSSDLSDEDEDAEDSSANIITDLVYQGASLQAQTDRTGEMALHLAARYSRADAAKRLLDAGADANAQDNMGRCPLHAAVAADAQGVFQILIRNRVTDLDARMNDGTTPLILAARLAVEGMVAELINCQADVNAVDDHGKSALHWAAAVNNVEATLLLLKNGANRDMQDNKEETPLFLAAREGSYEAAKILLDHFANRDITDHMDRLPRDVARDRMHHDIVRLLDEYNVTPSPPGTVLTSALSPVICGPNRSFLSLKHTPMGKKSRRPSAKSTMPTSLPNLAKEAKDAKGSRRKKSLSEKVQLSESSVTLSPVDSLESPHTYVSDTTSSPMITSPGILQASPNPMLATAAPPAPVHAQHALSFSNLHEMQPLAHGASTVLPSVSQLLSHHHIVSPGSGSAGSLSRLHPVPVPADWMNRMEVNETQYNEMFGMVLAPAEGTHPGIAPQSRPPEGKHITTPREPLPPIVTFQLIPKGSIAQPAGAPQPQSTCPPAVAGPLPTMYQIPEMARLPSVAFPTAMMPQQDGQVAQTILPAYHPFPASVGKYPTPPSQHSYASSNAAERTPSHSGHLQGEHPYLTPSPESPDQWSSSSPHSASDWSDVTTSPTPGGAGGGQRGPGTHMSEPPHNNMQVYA

[6] = target: Pro-neuregulin-1, membrane-bound isoform (Homo sapiens) (UniProt Q02297); experiment: small molecules binding neuregulin-1 protein – biochemical, small-molecule microarray, fluorescence 635/667, psychiatric disease protein project, primary screen (AID 1075); conditions: NRG1 binding, 635 nm fluorescence, higher = more signal;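 also: score combines 667 nm spot fluorescence with signal to noise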
Sequence of Pro-neuregulin-1, membrane-bound isoform (Homo sapiens) (Q02297 whole entry, looked up, the tested form may be a part, canonical isoform): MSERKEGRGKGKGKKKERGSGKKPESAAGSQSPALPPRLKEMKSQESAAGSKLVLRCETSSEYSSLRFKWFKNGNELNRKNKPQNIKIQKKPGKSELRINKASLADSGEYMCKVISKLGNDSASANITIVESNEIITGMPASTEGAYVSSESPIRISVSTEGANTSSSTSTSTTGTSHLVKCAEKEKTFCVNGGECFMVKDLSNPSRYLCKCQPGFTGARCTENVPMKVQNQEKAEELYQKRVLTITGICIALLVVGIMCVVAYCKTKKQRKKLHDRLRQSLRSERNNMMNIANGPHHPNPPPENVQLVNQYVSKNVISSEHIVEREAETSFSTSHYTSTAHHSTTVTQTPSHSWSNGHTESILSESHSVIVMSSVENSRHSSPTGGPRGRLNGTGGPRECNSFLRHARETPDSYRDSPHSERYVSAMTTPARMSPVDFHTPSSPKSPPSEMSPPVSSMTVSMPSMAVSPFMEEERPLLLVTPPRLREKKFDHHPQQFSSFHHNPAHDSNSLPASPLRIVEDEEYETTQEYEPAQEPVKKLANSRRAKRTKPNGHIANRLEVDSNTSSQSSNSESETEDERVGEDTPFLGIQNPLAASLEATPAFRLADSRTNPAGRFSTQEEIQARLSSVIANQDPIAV

[7] = tested on: Neuregulin-1 EGF-like domain; experiment: small molecules binding NRG1 EGF domain – biochemical, small-molecule microarray, 635 nm fluorescence, primary screen (AID 1081); conditions: higher = more signal;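 also: binding of the protein to compounds printed on small-molecule microarray slides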
[8] = FRG1 expression reporter modulators in myotubes – cell-based, C2C12 myotubes, firefly/Renilla luciferase, luminescence, FRG1 inhibition for FSHD, primary screen (AID 1084); conditions: FRG1 promoter luciferase, higher = more signal, called active from +8 up or from −8 down
[9] = small molecules captured by biotinylated probe aFST – biochemical, small-molecule microarray, fluorescence 635/667, stem cell growth factor project, primary screen (AID 1086); conditions: higher = more signal;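 also: score merges 667 nm fluorescence with signal-to-noise of each printed compound spot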
[10] = binders of probe aHhip on microarray, primary screen, stem cell growth factor project, biochemical, small-molecule microarray, fluorescence 635/667 (AID 1087); conditions: higher = more signal;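 also: score merges spot fluorescence at 667nm with spot signal to noise ratio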

SMILES: NCCCCCNC(=O)[C@@H]1C[C@@H]2C(=O)N[C@@H](CCCCN)C(=O)N2[C@@H]1c1cccc(OCCO)c1
- composite z-score [1]: 0.0523
- composite z-score [2]: 0.329
- composite z-score [3]: -0.0037
- composite z-score [4]: -0.202
- composite z-score [5]: -0.254
- composite z-score [6]: 2.11
- composite z-score [7]: 0.969
- z-score [8]: -0.697 (inactive)
- composite z-score [9]: -0.413
- composite z-score [10]: 0.0497

SMILES: COc1ccc(NC(=O)O[C@H]2[C@H](OC(=O)Nc3ccc4c(c3)OCO4)[C@@H](OC(=O)Nc3ccc4c(c3)OCO4)[C@@H](OC)O[C@@H]2CO)cc1
- composite z-score [1]: 0.157
- composite z-score [2]: -0.0536
- composite z-score [3]: 0.0397
- composite z-score [4]: 0.639
- composite z-score [5]: 0.922
- composite z-score [6]: 1.57
- composite z-score [7]: 1.2
- z-score [8]: 6.75 (inactive)
- composite z-score [9]: 0.4
- composite z-score [10]: -0.0296

SMILES: C=CCOC(=O)[C@H]1[C@@H]2C(=O)O[C@@H](c3ccccc3)[C@@H](c3ccccc3)N2[C@@H](c2ccc(OCCOC(=O)[C@H]3C[C@H]4C(=O)N[C@@H](Cc5ccccc5)C(=O)N4[C@H]3c3cccc(OCCO)c3)cc2)[C@]12C(=O)Nc1ccc(I)cc12
- composite z-score [1]: -0.36
- composite z-score [2]: 0.876
- composite z-score [3]: 0.0422
- composite z-score [4]: 0.66
- composite z-score [5]: 0.118
- composite z-score [6]: 1.35
- composite z-score [7]: 1.21
- z-score [8]: 0.633 (inactive)
- composite z-score [9]: 0.0086
- composite z-score [10]: 0.122

SMILES: O=C(O)[C@H](Cc1ccccc1)n1cc(-c2ccccn2)nn1
- composite z-score [1]: -0.158
- composite z-score [2]: -0.258
- composite z-score [3]: -0.149
- composite z-score [4]: 0.306
- composite z-score [5]: 0.377
- composite z-score [6]: 0.286
- composite z-score [7]: 1.07
- z-score [8]: 1.24 (inactive)
- composite z-score [9]: 0.321
- composite z-score [10]: -0.0672

SMILES: CO[C@H]1O[C@H](CO)[C@@H](OC(=O)c2ccc(Br)cc2)[C@@H]2OC(=O)[C@@H](Cc3ccc4ccccc4c3)C/C=C/C[C@H](Cc3ccc4ccccc4c3)C(=O)O[C@@H]12
- composite z-score [1]: -0.248
- composite z-score [2]: -0.08
- composite z-score [3]: 0.0289
- composite z-score [4]: 0.622
- composite z-score [5]: 0.714
- composite z-score [6]: 1.74
- composite z-score [7]: 1.2
- z-score [8]: -1.14 (inactive)
- composite z-score [9]: 0.349
- composite z-score [10]: 1.2

SMILES: [N-]=[N+]=Nc1ccccc1C[C@]1(C(=O)NCc2ccccc2)N=C(c2ccc(OCCCO)cc2)O[C@H]1c1ccccc1
- composite z-score [1]: 0.0843
- composite z-score [2]: 0.984
- composite z-score [3]: 0.0898
- composite z-score [4]: 0.584
- composite z-score [5]: 1.61
- composite z-score [6]: 1.86
- composite z-score [7]: 1.2
- z-score [8]: -2.1 (inactive)
- composite z-score [9]: 1.22
- composite z-score [10]: 0.0515

SMILES: Cc1ccc(S[C@]2(C(=O)NC3CC3)CC(=O)N(Cc3ccccc3Cl)[C@@H]2c2ccc(CO)cc2I)cc1
- composite z-score [1]: 0.29
- composite z-score [2]: 0.132
- composite z-score [3]: -0.106
- composite z-score [4]: 0.171
- composite z-score [5]: 0.0538
- composite z-score [6]: 1.72
- composite z-score [7]: 1.24
- z-score [8]: -2.19 (inactive)
- composite z-score [9]: -0.0129
- composite z-score [10]: -0.123

SMILES: O=C1NC(=O)C2C1C=CC(C(O)c1cc(C(F)(F)F)cc(C(F)(F)F)c1)N2Nc1ccc(Cl)cc1Cl (stereo not given)
- composite z-score [1]: 0.812
- composite z-score [2]: 0.623
- composite z-score [3]: 0.277
- composite z-score [4]: 0.404
- composite z-score [5]: 0.351
- composite z-score [6]: 1.45
- composite z-score [7]: 0.766
- z-score [8]: -0.166 (inactive)
- composite z-score [9]: 0.881
- composite z-score [10]: -0.0346

SMILES: C=C(COC)/C(=C/C[C@@H](OC(=O)c1ccncc1)c1ccc(CO)o1)c1cnc2ccccc2c1
- composite z-score [1]: -0.376
- composite z-score [2]: 1.03
- composite z-score [3]: 0.0235
- composite z-score [4]: 1.2
- composite z-score [5]: 1.73
- composite z-score [6]: 1.5
- composite z-score [7]: 1.34
- z-score [8]: 0.487 (inactive)
- composite z-score [9]: 0.668
- composite z-score [10]: 0.115

SMILES: O=C1NCC(=O)N2[C@@H]1C[C@@H](C(=O)O)[C@H]2c1ccc(O)cc1
- composite z-score [1]: 0.257
- composite z-score [2]: 0.433
- composite z-score [3]: 0.0121
- composite z-score [4]: 0.593
- composite z-score [5]: -0.218
- composite z-score [6]: 1.81
- composite z-score [7]: 1.39
- z-score [8]: 4.94 (inactive)
- composite z-score [9]: 0.0816
- composite z-score [10]: -0.0618

SMILES: O=C1NC(=O)C2C1C=CC(C(O)c1ccc(Br)cc1)N2Nc1ccccn1 (stereo not given)
- composite z-score [1]: 0.253
- composite z-score [2]: 0.156
- composite z-score [3]: 0.0969
- composite z-score [4]: 1.05
- composite z-score [5]: 1.39
- composite z-score [6]: 1.8
- composite z-score [7]: 0.95
- z-score [8]: -0.383 (inactive)
- composite z-score [9]: 0.331
- composite z-score [10]: -0.0296

SMILES: CC(C)CNC(=O)[C@@H]1c2ccccc2C(=O)N(Cc2cc(F)cc(C(F)(F)F)c2)[C@H]1c1ccc(CO)cc1
- composite z-score [1]: 0.366
- composite z-score [2]: -0.23
- composite z-score [3]: 0.0079
- composite z-score [4]: 0.207
- composite z-score [5]: 0.561
- composite z-score [6]: 0.38
- composite z-score [7]: 1.23
- z-score [8]: -1.78 (inactive)
- composite z-score [9]: 0.0604
- composite z-score [10]: -0.0237

SMILES: COCCCNC(=O)[C@@]1(Sc2ccc(C)cc2)CC(=O)N(Cc2cc(C(F)(F)F)cc(C(F)(F)F)c2)[C@@H]1c1ccc(CO)cc1
- composite z-score [1]: 0.0028
- composite z-score [2]: 0.525
- composite z-score [3]: -0.144
- composite z-score [4]: -0.29
- composite z-score [5]: 0.0762
- composite z-score [6]: 1.22
- composite z-score [7]: 0.875
- z-score [8]: -0.42 (inactive)
- composite z-score [9]: -0.168
- composite z-score [10]: 0.213

SMILES: COCCCNC(=O)[C@]1(Cc2ccccc2CN=[N+]=[N-])N=C(c2ccc(OCCCO)cc2)O[C@@H]1c1ccccc1
- composite z-score [1]: -0.254
- composite z-score [2]: 1.19
- composite z-score [3]: 0.0788
- composite z-score [4]: 0.627
- composite z-score [5]: 1.09
- composite z-score [6]: 0.969
- composite z-score [7]: 1.12
- z-score [8]: -3.73 (inactive)
- composite z-score [9]: 1.03
- composite z-score [10]: -0.0645

SMILES: C=C(COC)/C(=C/C[C@@H](OC(=O)c1ccncc1)c1cccc(OCCO)c1)c1cnc2ccccc2c1
- composite z-score [1]: 0.234
- composite z-score [2]: 1.99
- composite z-score [3]: 0.0601
- composite z-score [4]: 1.19
- composite z-score [5]: 1.76
- composite z-score [6]: 1.14
- composite z-score [7]: 1.2
- z-score [8]: 0.589 (inactive)
- composite z-score [9]: 1.47
- composite z-score [10]: 0.251

SMILES: O=C1O[C@@H](c2ccccc2)[C@@H](c2ccccc2)N2[C@@H](c3ccccc3OCCO)[C@]3(C(=O)Nc4ccc(C#CC5=CCCCC5)cc43)[C@@H](C(=O)NC[C@H](O)c3ccccc3)[C@H]12
- composite z-score [1]: -0.595
- composite z-score [2]: 2.06
- composite z-score [3]: 0.0296
- composite z-score [4]: 0.648
- composite z-score [5]: 0.948
- composite z-score [6]: 1.42
- composite z-score [7]: 1.01
- z-score [8]: -0.279 (inactive)
- composite z-score [9]: 0.517
- composite z-score [10]: -0.0391

SMILES: COc1cc(CO)cc(I)c1O[C@H]1C=C(C(=O)NCCO)C[C@@H](N(Cc2ccc(F)cc2)C(=O)C2CCCO2)[C@@H]1O (stereo not given in full)
- composite z-score [1]: -0.625
- composite z-score [2]: 0.114
- composite z-score [3]: -0.057
- composite z-score [4]: 0.122
- composite z-score [5]: 0.159
- composite z-score [6]: -0.0002
- composite z-score [7]: 0.547
- z-score [8]: -0.851 (inactive)
- composite z-score [9]: 0.0494
- composite z-score [10]: 0.142

SMILES: CC1CC/C=C\[C@H]2OC34C=CCN(c5ccc6ccccc6c5)C(=O)[C@H]3N(C(CO)C(C)C)C(=O)[C@@H]4C2C(=O)O1 (stereo not given in full)
- composite z-score [1]: -0.729
- composite z-score [2]: -0.0684
- composite z-score [3]: -0.0598
- composite z-score [4]: -0.0104
- composite z-score [5]: -0.477
- composite z-score [6]: 1.93
- composite z-score [7]: 1.43
- z-score [8]: 0.718 (inactive)
- composite z-score [9]: -0.25
- composite z-score [10]: -0.132

SMILES: COc1ccc(C(O)C2C=CC3C(=O)N(Cc4ccccc4)C(=O)C3N2n2cnnc2)c2ccccc12 (stereo not given)
- composite z-score [1]: 0.487
- composite z-score [2]: 1.07
- composite z-score [3]: -0.0876
- composite z-score [4]: -0.522
- composite z-score [5]: -0.782
- composite z-score [6]: 1.81
- composite z-score [7]: 1.32
- z-score [8]: 0.422 (inactive)
- composite z-score [9]: 0.623
- composite z-score [10]: -0.162

SMILES: CCOC(=O)C[C@H]1[C@H](OC(=O)c2ccccc2-c2ccccc2)[C@@H](NC(=O)CC(C)C)c2cc(OCCCO)ccc2N1C(=O)c1ccc2ccccc2n1
- composite z-score [1]: -0.469
- composite z-score [2]: 0.257
- composite z-score [3]: -0.0463
- composite z-score [4]: 0.414
- composite z-score [5]: 0.549
- composite z-score [6]: -0.121
- composite z-score [7]: 0.324
- z-score [8]: 0.0832 (inactive)
- composite z-score [9]: 0.535
- composite z-score [10]: 0.0274

SMILES: O=C1c2ccccc2[C@@]2(Cc3ccccc3N(C3CC3)C2=O)[C@H](c2ccc(CO)cc2)N1C1CCCCC1
- composite z-score [1]: -0.0266
- composite z-score [2]: -0.625
- composite z-score [3]: -0.0325
- composite z-score [4]: -0.015
- composite z-score [5]: -0.119
- composite z-score [6]: 0.123
- composite z-score [7]: -0.716
- z-score [8]: 0.291 (inactive)
- composite z-score [9]: -0.0416
- composite z-score [10]: -0.0994
